In the library only some 12% were active in any assay of this set; here they are far more common.
CHX counter – counter-screen for Shiga toxin inhibitors: cycloheximide protein synthesis inhibition; cell reporter, cycloheximide protein synthesis inhibition counterscreen; max response, %; hit rate 12% among 300,000; AID 2314; in the data active = max response mostly above about 13%, no sharp cut-off; inactive = mostly below about 14%; also: read at 38.3 µM for the half of the compounds with a filed dose; 0% is about no effect
Shiga toxin inh – blocks Shiga toxin action in Vero cells; Vero cells, Shiga toxin protein synthesis inhibition reporter; inhibition, % at 38.7 µM; hit rate 9.2% among 290,000; AID 2315; in the data active = inhibition mostly above about 28%, no sharp cut-off; inactive = mostly below about 43%; also: 0% is about no effect
Marburg entry inh – Marburg virus entry inhibition | Marburg virus pseudotyped entry inhibition, cell reporter | Potency, µM (top dose mostly 37.8 µM), without a hit: top-dose activity change, negative = inhibition, usual class: inhibitors | hit rate 1.8% among 300,000; calls by dose curve; tested in HEK293 cells; also: potency is read from the fitted curve at half-maximal effect; % is scaled to controls: 0 for no effect and ±100 for the full control effect
Lassa entry inh – inhibitors of Lassa virus binding or cell entry; hit rate 1.2% among 300,000; Lassa virus pseudotype entry inhibition, cell reporter; Potency, µM (titrated, usually from 37.9 µM), for inactives: at the top dose activity change, negative = inhibition, most hits filed as inhibitors; calls by dose curve; tested in HEK293 cells; also: potency is read from the fitted curve at half-maximal effect; % is scaled to controls: 0 for no effect and ±100 for the full control effect; nearly all actives have a fitted effect of over 50% in size
An asterisk follows results filed as active; ? = inconclusive; · = not tested or not shown; [ ] = remark or other dose.

SMILES	CHX counter	Shiga toxin inh	Marburg entry inh	Lassa entry inh
COC(=O)c1cc(NC(=O)C2COc3ccccc3O2)cc(C(=O)OC)c1 (centres undefined)	-1	17	-12%	-4%
CCOc1ccc(NC(=O)c2sc3nc4c(c(-c5ccc(OC)cc5)c3c2N)C(=O)CC(C)(C)C4)cc1	·	·	11%[46.1 µM]	-20%[46.1 µM]
C=CCNC(=S)/N=c1/scc(C)n1C	19*	24	?	?
NC(=O)c1ccsc1NC(=O)CCS(=O)(=O)c1ccc(Cl)cc1	·	·	-6%	1%
CCOC(=O)Cc1csc(NC(=O)CCC(=O)O)n1	5	-10	5%[46.1 µM]	22%[46.1 µM]
N/C(Cc1ccc(Cl)cc1Cl)=N\OC(=O)c1cccs1	11	52*	?	-30%
Cc1oc(-c2ccc3c(c2)OCCO3)cc1C(=O)NCC(=O)O	-3	-10	?	?
CCOC(=O)c1cccc(NC(=O)[C@H](CSCc2ccccc2)N2Cc3ccccc3C2=O)c1	·	·	-29%[46.1 µM]	-25%[46.1 µM]
Cc1ccc(-c2ccc(C(=O)NCc3ccccc3)o2)c2ccccc12	-2	-11	34%	6.5µM*
CCOc1ccc(NC(=O)c2ccc(OC)cc2)cc1	43*	61*	17%	1%
CCn1nnc2cc(C(=O)Nc3ccc(OC)cc3)ccc21	·	·	·	14%[46.1 µM]
c1ccc(CNc2nc(NCc3ccco3)nc(N3CCOCC3)n2)cc1	-3	16	?	-13%
COc1ccc(C(=O)Nc2cc(C(F)(F)F)ccc2-n2cnc3ccccc32)cc1	-1	-3	?	0%
Clc1ccc(C=NNc2ccccn2)c(Cl)c1	·	·	29%	?
COc1ccc(C(C)=O)cc1Cn1nnc(-c2ccccc2Br)n1	1	3	12%[46.1 µM]	-7%[46.1 µM]
C=CCSc1ncnc2c1oc1nc3c(cc12)COC(C)(C)C3	15*	16	8%[46.1 µM]	19%
Cc1cc(NC(=O)c2ccc(C)c([N+](=O)[O-])c2)no1	31	32*	-9%[46.1 µM]	8%
CC1CN(C(=O)COC(=O)c2cccc(S(=O)(=O)N3CCc4ccccc43)c2)CC(C)O1 (centres undefined)	·	·	-2%[46.1 µM]	?
CC(=O)c1ccc(Oc2ncnc3sccc23)cc1	48*	80*	0%[46.1 µM]	?
CCOC(=O)Cc1csc(NC(=O)c2ccc(C)o2)n1	22*	52*	6%	3%
CCOC(=O)c1c(C)oc2c1c(C(c1cccnc1)N1CCCCC1)c(O)c1ccccc12 (centres undefined)	57*	95*	0%	12%
CC1CCN(c2ccc(-c3ccc(NC(=O)C(F)(F)F)cc3)nn2)CC1	36*	41*	?	?
O=C(COc1ccc(Br)cc1Br)NC1CCCC1	43*	109*	·	·
CCn1c(C)cc(/C=C2/NC(=O)N(c3ccccc3)C2=O)c1C	43*	97*	-25%	?
Cc1cc(=O)oc2cc(NC(=O)c3c(Cl)cnn3C)ccc12	6	22	·	·
SMILES	CHX counter	Shiga toxin inh	Marburg entry inh	Lassa entry inh
O=C(NNC(=S)NC(=O)c1cccnc1)c1ccc(F)cc1	28*	39*	25%[46.1 µM]	7%
CCCC(=O)Nc1ccc(-c2csc(N/N=C\c3ccncc3)n2)cc1	31*	30	?	?
Cc1cc2c(s1)c1cnn(Cc3ccc(-c4ccccc4)cc3)c(=O)c1n2C	-3	-7	·	·
O=C1CC(O)(C(F)(F)F)Oc2c1ccc1ccccc21 (centres undefined)	19*	79	-5%	?
O=C(N/N=C/c1ccccn1)c1sc2ccccc2c1Cl	44*	89*	·	·
O=S(=O)(c1ccccc1)c1nc(-c2ccco2)oc1NCc1ccccc1	9	15	-7%	-13%
CC1(C)Oc2ccc(C(=O)Nc3ccccc3F)cc2N(CC(=O)N2CCOCC2)C1=O	12*	48	23%[46.1 µM]	-12%[46.1 µM]
Cc1ccc(-c2csc(/C(C#N)=C/c3ccccc3Cl)n2)cc1	·	·	·	24%[46.1 µM]
CCOC(=O)Nc1nc2ccc(Cn3cccc3)cc2[nH]1	·	·	-17%	-29%[46.1 µM]
CCOC(=O)c1c(C)c(C(=O)NCCc2ccc(OC)cc2)c(C)n1C	·	·	-3%[46.1 µM]	·
O=C(c1coc2ccc(O)cc12)C1CC1	25*	58*	0%	1%
CNc1ncnc2c1cnn2C1CCCCO1 (centres undefined)	·	·	0%	6%
CCCCOc1ccc(OC(=O)c2cccnc2)cc1	3	4	-14%	-7%
COc1ccc(/C=N/NC(=O)c2ccc(COc3cccc4cccnc34)cc2)cc1OC	-1	27	22%	5%
O=C(CNc1n[nH]c(=O)[nH]c1=O)N/N=C/C=C/c1ccccc1	-1	-9	·	·
CCC(C)NC(=O)Cn1c(=O)n(CCCC(=O)NCc2ccc(C)cc2)c(=O)c2ccccc21 (centres undefined)	·	·	10%[46.1 µM]	9%[46.1 µM]
O=[N+]([O-])c1ccc(NN=Cc2cccc3ccccc23)nc1	·	·	?	-6%[46.1 µM]
Cc1ccc(NC(=O)c2ncc(Cl)c(Cl)c2Cl)cc1C	40*	61	9%[46.1 µM]	8%
Cc1ccc(-c2nc3ccccc3nc2-c2ccccc2)cc1	11	-5	-16%[46.1 µM]	?
CCc1nc2cc3sc(CC)nc3cc2s1	25*	74*	?	-8%[46.1 µM]
CC/C(=N/NC(=O)c1ccccc1)c1ccc(OCCN2CCOCC2)cc1	70*	80*	-10%	9%
COc1cc(-c2cc(C(=O)Nc3nc4ccccc4s3)c3ccccc3n2)cc(OC)c1OC	18*	3	?	?
O=C(NCc1cccs1)c1nc2c(nnn2Cc2ccccc2Cl)c(=O)[nH]1	-7	-19	?	11µM*
Cc1cccnc1NC(=S)NC(=O)c1oc2ccccc2c1C	40*	79*	?	7%[46.1 µM]
Cc1ccc(Nc2nc(-c3cccnc3)cs2)cc1C	51*	96*	·	·
SMILES	CHX counter	Shiga toxin inh	Marburg entry inh	Lassa entry inh
C=CCc1cccc(C=Nc2cccn3cc(-c4ccccc4)nc23)c1O	32*	69*	24%[46.1 µM]	?
O=C(c1cccs1)N1CCn2c1nc1ccccc12	41*	56*	5%	17%
Cc1ccc(SCC(=O)Nc2ccc(S(=O)(=O)Nc3nccs3)cc2)cc1	-7	-4	17%	?
C/C(=N\NC(=O)c1cc(-c2cccnc2)nc2ccccc12)c1ccccc1O	11*	17	10µM*	?
OCCCNC(=S)Nc1ccc2nccnc2c1	2	11	·	·
Cc1ccc(-c2nc(-c3cc4cccc(OCc5cccc(F)c5)c4oc3=O)no2)cc1	·	·	18%[46.1 µM]	?
Cc1ccc2c(c1)N(C(=O)CCC(=O)NC1CCC(C)CC1)CCO2 (centres undefined)	5	7	·	·
c1ccc(CC(Nc2ccccn2)c2ccccc2)cc1 (centres undefined)	18*	15	?	-13%
CC1CCCCC1NC(=S)NC(=O)c1ccccc1Cl (centres undefined)	·	·	?	-21%
